From PubChem BioAssay (NCI)
This is part of a sample that, as a whole, favours compounds with a hit. Of some 83,000 tested, about 20% had one in any assay.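 Growth was measured after 48 h exposure to one concentration of compound in 96-well plates. Values under 10 count as active.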 A number with no mark means an inactive call. Activity calls are given as the source filed them.

Tested on: HL-60(TB) leukemia
Assay: NCI-60 one-dose screen, 48 h (100 = growth as untreated, 0 = no growth, -100 = all killed)
Settings: 10 µM unless noted

| Compound | growth |
| --- | --- |
| Cn1cc(-c2nnc(-c3cn(C)c4ncc(Br)cc34)o2)c2ccccc21 | 99% |
| CN1CCN(CCCOc2ccc3nc(Nc4ccc(F)c(F)c4)ccc3c2)CC1 | 46.8% |
| CCOC(=O)C(C)C(C)(O)c1ccccc1 (stereo not given) | 99.2% |
| Cc1[nH]n(C(N)=S)c(=O)c1N=Nc1ccc(F)c(Cl)c1 | 90.6% |
| C=C(C)[C@@H]1C[C@H](O)Cc2cc(F)ccc2N1 | -20.3% (active) |
| C=C/C(C)=C/C[C@]1(C)[C@H](C)[C@@H](OC(=O)CCC)[C@H](O)[C@@]23C(=C[C@H](OC)C[C@@H]12)[C@@H](OC(=O)CCC)O[C@H]3OC(C)=O | -43.9% (active) |
| Cc1cc(NC(=O)Nc2cc(Cl)ccc2C)no1 | 88.4% |
| COc1ccc(C(=O)C2CC2c2ccc(Cl)cc2)cc1 (stereo not given) | 14.1% |
| O=C1c2ccc3c4c(ccc(c24)C(=O)N1CCCNCc1ccccc1F)C(=O)N(CCCNCc1ccccc1F)C3=O | -59% (active) |
| COc1cc(/C=C2\CCC/C(=C\c3cc(CN4CCCCC4)c(O)c(OC)c3)C2=O)cc(CN2CCCCC2)c1O | 92.7% |
| COc1cc(/C=N/NC(=O)c2cnn3c2NC(c2ccccc2)C3)ccc1Oc1ccccc1 (stereo not given) | 14.3% |
| COc1cc(C2C3=C(COC3=O)N(CCO)c3cc4c(cc32)OCO4)cc(OC)c1O (stereo not given) | 4.08% (active) |
| COc1cc(C2CC(c3ccc(SC)cc3)=NN2C(C)=O)cc(OC)c1OC (stereo not given) | 17.6% |
| O=C1C(Cl)=C(NCCCCCCNC2=C(Cl)C(=O)c3ccccc3C2=O)C(=O)c2ccccc21 | 55.7% |
| COc1cc2cc(Oc3ccc(NC(=O)c4ccc(Cl)c(C(F)(F)F)c4)cc3)c(C)nc2cc1OC | 17.4% |
| CCOC(=O)[C@H](CSSc1ncnc2cc[nH]c12)NC(=O)[C@@H](C)c1ccc2cc(OC)ccc2c1 | 7.65% (active) |
| O=C1C=CC(=O)N1c1ccccc1N1C(=O)C=CC1=O | 31.7% |
| O=C1c2cccc3cccc(c23)C(=O)N1C/C=C/c1ccc2c3c(cccc13)C(=O)N(CCO)C2=O | 94.2% |
| Cc1cc(NS(=O)(=O)c2ccc(-c3cnc(C4CC4)o3)cc2)ccc1Cl | 0.815% (active) |
| Nc1nc2nnc(-c3ccccc3)c(-c3ccccc3)n2n1 | 146% |

| Compound | growth |
| --- | --- |
| Cc1cc(C(=O)CCCC(=O)c2cc(C)c(O)c(C)c2)cc(C)c1O | 84.6% |
| COc1ccccc1NC(=O)c1ccc(/C=C/C(=O)c2nccn2C)cc1 | -9.45% (active) |
| CN(C)c1ccc2c(c1)OC(N)=C(C#N)C2c1ccc2c(c1)CCO2 (stereo not given) | -1.56% (active) |
| COc1cc(OC)c(NC(=O)c2cc3ccccc3cc2O)cc1Cl | 22% |
| O=C1/C(=C/c2ccc(F)cc2)CN(C(=O)CCN2CCC(=NO)CC2)C/C1=C\c1ccc(F)cc1 | -8.33% (active) |
| C=C1C(=O)O[C@H]2[C@H]1CC/C(COC(=O)CCCC(=O)OC/C1=C/CC[C@@]3(C)O[C@H]3[C@H]3OC(=O)C(=C)[C@@H]3CC1)=C\CC[C@@]1(C)O[C@@H]21 | -41.8% (active) |
| Cc1ccc(C2CC(c3nc(-c4ccc(Cl)cc4)oc3C)=NN2C(=O)c2ccncc2)cc1 (stereo not given) | 97.7% |
| O=C(O)CCCN1C(=O)NC2(C1=O)c1ccccc1-c1ccccc12 | 101% |
| O=C1/C(=C/c2ccccc2)CCc2nc3ccccc3c(/C=C/c3ccc(Cl)cc3)c21 | 83.2% |
| Cc1nc2ccccc2n1CC1C(=O)NC(=O)NC1=O | 102% |
| COc1ccc(C(=O)c2cc(C)c(OC)c(C)c2)cc1OC(=O)CCl | -43.6% (active) |
| O=C1O[C@H]([C@H](O)CO)C(O)=C1O | 99.5% |
| C[C@@H]1CN(Cc2ccc(/C=C/c3n[nH]c4ccc5nc(-c6cn[nH]c6C(F)(F)F)c6c(c5c34)CCCC6)cc2)C[C@H](C)O1 | 46.7% |
| N=c1ccn2c(n1)O[C@@H]1[C@@H](O)[C@H](CO)O[C@@H]12 | 84% |
| C=C1CC2(OC1=O)C(=O)N(C)c1ccc(I)cc12 (stereo not given) | -56.5% (active) |
| CCCCCS(=O)(=O)Nc1ccc(C(=O)O)cc1 | 101% |
| CCOC(=O)Cn1c(=O)c2c3ccccc3n(C)c2n2nnc(-c3ccccc3)c12 | 68.5% |
| C/C(=N/NC(=S)Nc1ccccc1)c1nc2ccc(Cl)cc2[nH]1 | -11.7% (active) |
| COc1ccc(C2Nc3ccccc3-n3cccc32)cc1 (stereo not given) | 113% |
| Nc1nc(SCC2(CCl)COC2)c2[nH]cnc2n1 | 105% |
